Source: PubChem (National Center for Advancing Translational Sciences (NCATS))
BRCA1 expr act – qHTS Assay to Identify Small Molecule Activators of BRCA1 Expression; MCF7-BRCA1-FFLuc reporter, luminescence, 48 h; response scale: scaled: vehicle 0%, 10 µM genistein 100%; Potency, µM (highest dose often 46.1 µM), for the others: at the highest dose activation, hits mostly activators; 380,000 tested, 1.1% active; note: potency is the fitted concentration of half-maximal effect; nearly all actives have a fitted effect of over 80% in size
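Cells: MCF7-BRCA1-FFLuc, 2000/well. Exposure: 48 h, 37 °C, 5% CO2. Read: luminescence, 15 min post-substrate. Controls: genistein 10 microM (maximal activation), DMSO (neutral).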
IL-2 act – qHTS of IL-2 Activators; 360,000 tested, 0.065% active; IL-2 activation reporter assay, cell-based qHTS; stimulated with anti-CD3/CD4/CD28 beads; in transgenic mouse T cells; activation, % (series mostly up to about 46 µM); in the data active = activation above about 50%; inconclusive = mostly about 30% to 49%; note: 0% is about no effect
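EGFP and DsRed fluorescence is measured by plate cytometry in unstimulated transgenic mouse T cells exposed to compound for 60 minutes, then stimulated 18 hours at 37 degrees C with anti-CD3/anti-CD4 beads plus anti-CD28.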
Nrf2 activator – qHTS of Nrf2 Activators; AREc32 ARE-luciferase reporter (MCF7-derived line), luminescence, 24 h; Potency, µM (top dose mostly 46.1 µM), for inactives: top-dose activation, hits mostly activators; 410,000 tested, 0.31% active; AID 624171, 2012; note: potency is the fitted concentration of half-maximal effect; % of control where 0% means no effect; nearly all actives have a fitted effect of over 65% in size
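For detection, Steady-Glo was added and plates sat 30 min at RT; before that, AREc32_Fluc cells grown overnight in OPTI-MEM/5% FBS had been treated with 23 nL compound for 24 hr at 37 deg C.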
ELG1 repair inh – qHTS screen for small molecules that inhibit ELG1-dependent DNA repair in human embryonic kidney (HEK293T) cells expressing luciferase-tagged ELG1 | Potency, µM (highest dose often 46.1 µM), without a hit: at the highest dose activity change, negative = inhibition, most hits filed as inhibitors | HEK293T ELG1-luciferase reporter, luminescence, 16 h; DNA damage induced by 5-fluorouridine | 330,000 tested, 2.3% active; note: potency is the fitted concentration of half-maximal effect; % is set by controls: 0 for no effect and ±100 for the full control effect; nearly all actives have a fitted effect of over 55% in size
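5-Fluorouridine DNA damage + compound/DMSO, 2,000 cells/well, 16 h, 37 °C/5% CO2. ONE-Glo, 30 min RT, luminescence. Readout = decrease in reporter signal.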
The depositor's hits bear a star; ? = inconclusive; . = no result shown; ! = not confirmed by another sample; [ ] = remark or other dose. An excerpt weighted towards active compounds, which were near 3.1% of everything screened. Unless noted, calls come from the whole dose curve; as a rule, active = well fitted curve in the direction sought with a large enough effect; inconclusive = small, poorly fitted or top-dose-only effect, or another doubt; inactive = no such curve, though single readings can be large; an effect the other way counts as inactive or inconclusive.

SMILES	BRCA1 expr act	IL-2 act	Nrf2 activator	ELG1 repair inh
Cc1ccc(C(=O)N2CCN(c3ccc(NC(=O)c4cccs4)cc3)CC2)cc1	-23.4%	0.6	1.8%	9.2µM*
Ic1ccc(/C=C2\C=Cc3ccccc32)cc1	12.5%	.	.	.
Cc1ccc(C2=CC(c3ccccc3F)n3c(nc4ccccc43)N2)cc1C (stereo unspecified)	.	.	1.7%	.
Cc1cccc(CNC(=O)C2CCN(c3nc4ccc(Cl)cc4[nH]3)CC2)c1	.	.	6.3%	.
CCN=c1scc(-c2ccco2)n1/N=C/c1ccc(OC)c(O)c1	6.31µM*	2.8	2.2%	.
COc1cccc(N2CCN(c3c(C#N)c(C(F)(F)F)nn3C)CC2)c1	-8.9%	0.0	-1.1%	14.6µM*
COc1ccc(CCn2c(=N)c(S(=O)(=O)c3ccc(C)cc3)cc3c(=O)n4ccccc4nc32)cc1	-9.3%	60.7*	0.5%	-9.1%
CN1CCc2cccc3c2[C@H]1Cc1ccc(O)c(O)c1-3	-63.2%	-0.6	-2.5%	23.1µM*!
CCOc1ccc(CN(C)CC(=O)Nc2ccc3c(c2)CCC3)cc1OC	-25.9%	-0.7	2.8%	16.4µM*
Cc1cc(C(=O)NCCc2ccccc2)ccc1[N+](=O)[O-]	6.31µM*	0.3	-0.1%	?
Nc1c(C(=O)CSc2nnnn2-c2ccccc2)c(=O)[nH]c(=O)n1C1CC1	-3.6%	0.6	-1.1%	-1.6%
CC[N+]1(CC(=O)c2cccs2)CCCCC1	-3.8%	.	.	.
COc1cccc(NC(=O)CSc2ccccn2)c1	10µM*	-2.7	3.8%	?
CCN(CC)S(=O)(=O)c1ccc(C)c(NC(=O)Cn2cnc3cc([N+](=O)[O-])ccc3c2=O)c1	-14.7%	2.8	2.9%	16.4µM*
COC(=O)c1ccc(OC)c(Cn2c(=O)n(-c3cccc(Cl)c3)c(=O)c3c2c2cc(C)ccc2n3C)c1	.	.	-0.3%	.
Cc1ccc(CN2CCC(CNc3ncnc4onc(-c5ccc(F)cc5)c34)CC2)cc1	.	.	-0.4%	.
CC(=O)c1sc(NC(=O)c2ccc(F)c(F)c2)nc1C	?	-2.6	-0.5%	?
COCCNC(=O)CCCn1c(SCc2ccccc2C)nc2c(sc3ccccc32)c1=O	.	.	-0.7%	.
O=C1C=CC(O)(c2cc(=O)c3c(O)cc(O)cc3o2)C=C1	-81.9%	-0.7	-3.0%	3.26µM*
COc1ccc2nc(/C=N/NC(=O)[C@@H]3CCCN3C(=O)OC(C)(C)C)ccc2c1	7.08µM*	-0.8	6.5%	?
COc1ccc(-c2csc(NC(=O)C3CC(=O)N(c4ccc5c(c4)OCCO5)C3)n2)cc1 (stereo unspecified)	-65.7%	-0.4	-0.2%[9.22 µM]	23.1µM*
COc1cccc(CNC(=O)Cn2c(=O)ccc3cc(S(=O)(=O)N4CCC(C)CC4)ccc32)c1	-17.8%	.	-0.6%	.
O=C(NCCCN1CCCC1=O)c1cc2c(s1)CCCCC2	11.2µM*	1.4	-0.8%	?
Nc1ccc2c(c1)C=C/C2=C\c1ccccc1	3.98µM*	.	.	.
COc1ccc2ncc(S(=O)(=O)c3ccccc3)c(N3CCN(c4ccccc4)CC3)c2c1	-31.2%	-0.9	0.0%	16.4µM*
SMILES	BRCA1 expr act	IL-2 act	Nrf2 activator	ELG1 repair inh
COc1ccc(C(=O)CCS(=O)(=O)c2ccc(C)cc2)cc1	-21.7%	-3.8	?	2.8%
OCCc1ccc(O)c(-n2nc3ccccc3n2)c1	11.2µM*	0.9	4.2%	?
COC(=O)c1ccc(-n2c(C)cc(-c3csc(NC(=O)c4ccc(S(=O)(=O)N(C)C)cc4)n3)c2C)cc1	3.1%	-0.1	3.0%	13µM*
CCOC(=O)N1CCC(N2CCCC(C(=O)c3cc(C)c(OC)c(C)c3)C2)CC1 (stereo unspecified)	-16.9%	-0.6	-0.7%	?
O/N=C/c1ccc(OCc2ccccc2F)c(Cl)c1	2.82µM*	-1.2	3.6%	?
COc1ccc(C2N3CC4(C)CN2CC(c2ccccc2)(C3)C4=O)cc1 (stereo unspecified)	.	.	3.8%	.
CC(=O)c1ccc(Nc2nc3ccccc3nc2NS(=O)(=O)c2cccs2)cc1	1.7%	-0.1	0.0%	11.6µM*
CCN(Cc1ccc2c(c1)OCO2)C(=O)CSc1ncnc2sccc12	4.7%	-0.4	5.4%	-0.1%
O=C(Nc1ccccc1C(=O)OCc1cc(=O)n2c3c(sc2n1)CCCC3)c1cccc(Cl)c1	.	.	-0.5%	.
CC1=C(C(=O)Nc2ccc(Cl)cc2)C(c2cccs2)n2nc(SCc3cccc(C)c3)nc2N1 (stereo unspecified)	12.1%	.	0.5%	.
COc1cccc(N2CC(O)Cn3c2nc2c3c(=O)n(CCCc3ccccc3)c(=O)n2C)c1 (stereo unspecified)	-26.0%	-0.5	-0.6%	23.1µM*
O=C(Cc1ccccc1)N/N=C/c1ccc2c(c1)OCO2	1.26µM*	0.0	6.1%	?
CCOC(=O)c1ccc2c(c1)n(CC)c(/C=C/N(C)c1ccccc1)[n+]2CC	-47.8%	-0.7	-0.8%	?
S=C(NCc1ccco1)Nc1cccc(Cl)c1Cl	20.0%	0.1	19.1%	14.6µM*
O=C(c1ccccc1)N1CCN(c2ncnc3c2cnn3-c2ccccc2)CC1	-16.3%	-1.9	4.0%	-4.5%
Cc1cccc(-c2cc(C(=O)Nc3c(C)n(C)n(-c4ccccc4)c3=O)c3ccccc3n2)c1	-11.3%	2.0	-0.2%	?
Cn1c(=O)n(Cc2ccccc2F)c(=O)c2c1nc1n2CCN1Cc1ccco1	-23.8%	0.3	28.7%	?
CC(C)OC(=O)c1ccc(NC(=O)C2C3CC4OC(=O)C2C4C3)cc1 (stereo unspecified)	7.08µM*	-1.8	3.7%	?
O=C(NCc1ccco1)C1CCN(c2nc3ccccc3n2Cc2ccc(F)cc2)CC1	-19.8%	5.9	3.5%	18.4µM*
CC1(c2nnnn2C2CCCC2)CCC(=O)N1c1ccc2c(c1)OCCO2 (stereo unspecified)	.	0.6	.	.
CC(C)(C)NC(=O)CSc1nsc(SCC(=O)NC(C)(C)C)c1C#N	-43.6%	-0.7	3.9%	9.2µM*
[O-][n+]1onc2c1CCc1c-2nn(-c2ccccc2Cl)[n+]1[O-]	-53.0%	-2.9	?	?
CCCCn1c(NC(=O)c2ccccc2)c(C#N)c2nc3ccccc3nc21	-88.0%	2.5	0.4%	8.2µM*
CCCN(CCC)CCNC(=O)Cn1cnc2sc(C)c(S(=O)(=O)N3CCN(c4ccccc4OC)CC3)c2c1=O	.	.	-0.2%	.
O=C(NCc1ccccn1)c1cc(-c2ccccc2)nc2ccccc12	-3.1%	0.6	0.1%	?
